# Screening results deposited in PubChem by National Center for Advancing Translational Sciences (NCATS).
# Compounds with a hit are over-represented: about 19% of the library has one in this group of screens.
# IL1B secr inh: blocks inflammasome-driven IL-1 beta release | AID 743279 | actives 4.7% (n = 360,000) | activity change, % at 57.5 µM | THP-1 LPS/ATP IL-1B secretion, AlphaLISA, 16 h; hits give low values; in the data active = activity change below about -50%; inconclusive = mostly about -30% to -49%; also: % is scaled to controls: 0 for no effect and ±100 for the full control effect
#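 THP-1 cells pretreated 1 hr with compounds (up to 57.5 uM final), then stimulated with LPS (250 ng/mL final) plus ATP (1.25 mM final); secreted IL-1B measured by AlphaLISA after 16 hr, decreased signal indicating inhibition.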
# TGFb SMAD3 inh: blocks TGF-b signaling | HepG2 CAGA-GFP TGF-b/SMAD3 reporter, GFP fluorescence, 18 h; TGF-beta stimulated, 500 pg/mL final | Potency, µM (titrated, usually from 46.1 µM), inactives show at the highest dose activity, negative = inhibition, actives largely listed as inhibitors | actives 1.2% (n = 410,000) | AID 588855; also: potency is read from the fitted curve at half-maximal effect; % is scaled to controls: 0 for no effect and ±100 for the full control effect; nearly all actives have a fitted effect of over 65% in size
#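 Using HEPG2 CAGA-GFP reporter cells at 1000 cells/well, we pinned test compounds, stimulated with recombinant TGF-beta (500 pg/mL final) and measured total well GFP after 18 h.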
# S-ASM inh: blocks human secretory acid sphingomyelinase; actives 0.006% (n = 340,000); P17405; AID 504937; Potency, µM (highest dose often 57.5 µM), for the others: top-dose activity change, negative = inhibition, actives largely listed as inhibitors; placental ASM, HMU-PC fluorogenic substrate, 60 min; also: potency is read from the fitted curve at half-maximal effect
# Target sequence (P17405 47-631 limits assumed): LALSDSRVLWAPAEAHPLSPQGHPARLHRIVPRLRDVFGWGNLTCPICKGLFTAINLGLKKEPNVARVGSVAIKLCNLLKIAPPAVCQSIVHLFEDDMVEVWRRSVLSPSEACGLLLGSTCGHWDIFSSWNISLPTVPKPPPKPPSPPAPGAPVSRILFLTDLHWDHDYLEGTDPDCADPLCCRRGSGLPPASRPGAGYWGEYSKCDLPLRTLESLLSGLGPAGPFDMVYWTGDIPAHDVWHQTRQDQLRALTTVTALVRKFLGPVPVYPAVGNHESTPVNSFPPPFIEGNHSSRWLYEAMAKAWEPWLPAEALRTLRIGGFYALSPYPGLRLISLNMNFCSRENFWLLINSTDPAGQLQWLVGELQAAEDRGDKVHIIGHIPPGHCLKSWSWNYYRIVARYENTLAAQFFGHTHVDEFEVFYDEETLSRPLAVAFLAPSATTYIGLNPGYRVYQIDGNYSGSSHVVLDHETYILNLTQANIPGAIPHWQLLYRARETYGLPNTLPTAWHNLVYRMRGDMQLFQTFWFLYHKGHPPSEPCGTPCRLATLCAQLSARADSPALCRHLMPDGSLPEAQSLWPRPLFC
#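 Fluorogenic HMU-PC substrate (9 uM final) is turned over by placental ASM in 60 min at 37 C after a 10 min compound preincubation. Reaction ended by alkaline stop (pH 10), with fluorescence read at 386/447 nm.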
# TDP1 cell noCPT: qHTS for Inhibitors of human tyrosyl-DNA phosphodiesterase 1 (TDP1): qHTS in cells in absence of CPT. DT40 Tdp1-/- hTDP1 cells, no CPT, ATP luminescence, 48 h. actives 15% (n = 420,000). Potency, µM (doses to about 46.2 µM), for the others: at the highest dose activity change, negative = growth inhibition, hits mostly inhibitors; also: potency is read from the fitted curve at half-maximal effect; % is scaled to controls: 0 for no effect and ±100 for the full control effect; nearly all actives have a fitted effect of over 55% in size
#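 Readout: luminescence from CellTiter-Glo after 30 min in the dark at RT. Cells: DT40 Tdp1-/- with stable hTDP1, 400/well. Exposure: compounds alone, ≥48 hr, 37 °C.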
# DT40 TDP1 CPT: DT40-hTDP1 cell growth loss with CPT; chicken DT40 Tdp1-/-;hTDP1 cells + 20 nM CPT, ATP luminescence, 48 h; Potency, µM (top dose mostly 46.2 µM), for inactives: at the highest dose activity change, negative = growth inhibition, actives largely listed as inhibitors; actives 12% (n = 420,000); AID 686979; also: potency is read from the fitted curve at half-maximal effect; % is scaled to controls: 0 for no effect and ±100 for the full control effect; nearly all actives have a fitted effect of over 55% in size
#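 Chicken DT40 Tdp1-/- cells stably complemented with human TDP1 were seeded at 400 cells/well in medium containing 20 nM camptothecin, exposed to pin-transferred compounds, and grown at 37 °C for at least 48 hr. Viability was read as ATP luminescence.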
# HepG2 tox: kills HepG2 cells in TGF-b inhibitor counter-screen; HepG2 CAGA-GFP viability, ATP luminescence, 18 h; Potency, µM (titrated, usually from 46.1 µM), for the others: at the highest dose activity change, negative = cytotoxicity, hits mostly cytotoxic; actives 0.76% (n = 410,000); AID 588856; also: potency is read from the fitted curve at half-maximal effect
#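 CellTiter-Glo luminescence gave cytotoxicity after 18 hours at 37 degrees C. The cells were HepG2 CAGA-GFP in 1% FBS DMEM, stimulated with 500 pg/mL TGF-beta after compound addition. %Activity was normalised to no-cell wells (complete cell-killing) and DMSO (no toxicity), and curves were fitted and classified.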
# An asterisk follows results filed as active; i = inactive; ? = inconclusive; nt = no result shown. Unless noted, calls follow the shape of the dose curve; as a rule, active = well fitted curve in the direction sought with a large enough effect; inconclusive = small, poorly fitted or top-dose-only effect, or another doubt; inactive = no such curve, though single readings can be large; an effect the other way counts as inactive or inconclusive.
SMILES,IL1B secr inh,TGFb SMAD3 inh,S-ASM inh,TDP1 cell noCPT,DT40 TDP1 CPT,HepG2 tox
COc1ccc(CNC(=O)C(C)Sc2ccc(S(=O)(=O)N3CCOCC3)cn2)cc1 (configuration not stated),-2.7,0.8%,-0.3%,-4.5%,-12.7%,1.6%
Cc1ccc(S(=O)(=O)N(C)C)cc1NC(=S)Nc1cccc2ccccc12,28.5,-17.8%,0.5%,?,?,-3.8%
COc1ccc(-c2ccc3c(c2)C2CC3CCN2Cc2ccc(OC(F)(F)F)cc2)cc1 (configuration not stated),21.0,-18.4%,-21.4%,?,?,-43.6%
CN(C)c1ccc(CNS(=O)(=O)c2ccc3c(c2)NC(=O)CS3)cc1,8.1,-11.6%,0.6%,-23.3%,-29.4%,0.8%
Clc1ccc(CN2C3=NCCCN3c3ccccc32)c(Cl)c1,-73.5*,0.0%,-0.4%,?,?,-34.0%
O=C1NC(=S)N/C1=C/C=C/c1ccccc1,1.6,-3.4%,11.3%,-17.4%,-1.1%,-1.4%
COc1cccc(CN(C)CC(=O)Nc2sc3c(c2C#N)CCC3)c1OC,-2.7,-3.2%,4.0%,8.7%,-18.6%,-0.3%
CCOc1ccc(N=Cc2c(C)[nH]n(-c3nc4ccccc4[nH]3)c2=O)cc1,18.3,-21.9%,4.4%,9.2µM*,10.3µM*,2.51µM*
Fc1ccc(Nc2nc(SCc3ccccc3F)nc3ccccc23)cc1,nt,?,nt,16.4µM*,16.4µM*,-103.8%
CC1=CC(C)(C)N(S(=O)(=O)c2ccc(C)cc2)c2cc(C)ccc21,36.5,?,-3.9%,5.17µM*,5.8µM*,-37.5%
O=C(NCCCCc1ccccc1)c1cccc(NC(=O)C2CCCCC2)c1,0.0,-16.9%,5.1%,25.9µM*,?,-10.9%
CCOC(=O)N1CCN(C(=O)C2CCN(S(=O)(=O)c3ccc(OC)cc3)CC2)CC1,5.3,-2.3%,24.7%,16.6%,2.8%,-1.7%
Cc1c(P(=O)(c2ccccc2)c2ccccc2)c2ccccc2n1C,nt,-19.2%,nt,nt,nt,-33.9%
C[C@H]1CN([C@@H](C)CO)S(=O)(=O)c2ccc(C#Cc3cccnc3)cc2O[C@@H]1CN(C)C(=O)Nc1ccc2c(c1)OCO2,-12.2,6.7%,nt,23.1µM*,?,-14.5%
CN(C)CCNc1ncnc2sc(-c3ccccc3)cc12,-72.2*,-6.0%,5.9%,18.4µM*,?,-24.4%
CCOc1cc(NC(=S)NCC2CCCO2)c(OCC)cc1NC(=O)C1CC1 (configuration not stated),-7.0,2.3%,3.9%,4.61µM*,-3.2%,-0.2%
CCOC(=O)c1cc2c(ccn2C)n1CC(=O)N1CCN(c2cccc(C(F)(F)F)c2)CC1,-0.6,15.5%,-15.9%,16.4µM*,16.4µM*,-8.0%
COCCOC(=O)c1[nH]c2c(c1C)C(=O)CC(c1ccc(N(C)C)cc1)C2 (configuration not stated),-12.3,4.2%,-5.7%,?,-27.6%,1.5%
Cc1ccc(C)c(C(O)c2ncc(-c3ccc4ccccc4c3)[nH]2)c1 (configuration not stated),19.2,-7.5%,nt,?,18.4µM*,-15.2%
COc1ccc2[nH]c(=O)c(CNc3ccccc3C)cc2c1,39.5,-9.8%,87.3%,23.1µM*,9.2µM*,-12.9%
CC[C@]12CCCN3CCc4c(n(c5ccccc45)[C@@](O)(C(=O)OC)C1)[C@@H]32,-4.7,3.1%,0.1%,-24.1%,-8.6%,1.6%
CCC(CC)COC(=O)C(C#N)c1nc2ccccc2nc1N1CCN(CC)CC1 (configuration not stated),-60.3*,?,44.9%,?,20.6µM*,-111.7%
Cc1ccc(S(=O)(=O)N2[C@@H](Cc3ccccc3)CO[C@H]2CC(=O)c2ccc(F)cc2)cc1,-13.9,nt,nt,?,23.1µM*,nt
O=C1c2oc3ccccc3c(=O)c2C(c2cccc(O)c2)N1c1nncs1 (configuration not stated),nt,-0.9%,nt,-3.7%,-12.4%,-1.5%
O=C(Nc1ccccc1N1CCN(C(=O)c2ccccc2)CC1)c1ccc(Cl)cc1,?,-4.4%,-6.8%,23.1µM*,?,-17.0%
SMILES,IL1B secr inh,TGFb SMAD3 inh,S-ASM inh,TDP1 cell noCPT,DT40 TDP1 CPT,HepG2 tox
COc1ccc(-c2noc(N3CCC(C(=O)Nc4ccc(F)cc4)CC3)n2)cc1,0.4,-7.1%,-6.4%,-26.2%,3.0%,-10.4%
COc1ccc(-c2[nH]ncc2-c2nc(C)cs2)c(O)c1,-13.4,-3.6%,-5.1%,-23.1%,-3.9%,-2.2%
O=C(Cn1ncn2c(cc3sccc32)c1=O)NCCc1ccccc1,nt,4.9%,nt,-16.8%,11.7%,-13.8%
O=C1Nc2ccccc2C1=Nc1cccc(Cl)c1,0.9,-12.9%,-4.6%,-16.9%,-11.5%,7.4%
COc1ccccc1-n1cnnc1SCC(=O)NC1CCCC1,3.4,31.7%,0.9%,-3.1%,21.9%,-14.4%
N#CC1=C(N)NC(SCC(=O)Nc2ccccc2)=C(C#N)C12CCCCC2,0.3,-6.3%,-3.3%,23.1µM*,?,-35.9%
CCOC1=C2CN(S(=O)(=O)c3ccc(C)cc3)C(c3cccc(Cl)c3)CC2N(S(=O)(=O)c2ccc(C)cc2)C(c2ccncc2)C1 (configuration not stated),5.7,nt,nt,16.4µM*,14.6µM*,nt
CCN1C(C(=O)c2ccccc2)=C(OC(=O)C(C)C)c2ccccc2S1(=O)=O,nt,11.2µM*,nt,5.17µM*,6.51µM*,-37.6%
COc1ccc2cc(C3C(C#N)=C(N)OC(C)=C3C(C)=O)c(Cl)nc2c1 (configuration not stated),-3.3,?,8.3%,20.6µM*,?,-36.1%
COCCN(C(=O)CCC(=O)Nc1ccccn1)C(C(=O)NCCC(C)C)c1ccc(F)cc1 (configuration not stated),4.5,11.8%,-3.2%,-5.6%,2.6%,0.9%
O=S(=O)(Cc1ccccc1)NC1c2ccccc2Oc2ccccc21,-16.9,-6.2%,?,20.6µM*,14.6µM*,-28.3%
CC(/C=N/NC(=O)NC1CCCCC1)=C\c1ccccc1,?,?,-6.1%,20.6µM*,20.6µM*,-77.5%
COc1ccc2c(-c3ccc(S(N)(=O)=O)cc3)c(-c3ccc(S(C)(=O)=O)cc3)sc2c1,8.0,-32.0%,i,?,23.1µM*,-34.1%
CCOC(=O)Cc1cc(=O)n2[nH]c(C(C)(C)C)cc2n1,-4.0,0.0%,2.4%,-11.9%,25.5%,-24.5%
O=C(NCCc1c[nH]c2ccccc12)C(=O)c1c[nH]c2ccccc12,-17.8,?,3.8%,14.6µM*,?,-33.6%
COCCNC(=O)c1c[nH]c2ccc(S(=O)(=O)Nc3ccccc3F)cc2c1=O,-1.4,-2.8%,-3.2%,-0.6%,-21.0%,-42.5%
Cc1cc(Cl)cc(Cl)c1OCCN1CCCC1,-24.9,-5.3%,-3.0%,6.8%,0.6%,-4.9%
Cc1ccc(C2(O)CN(c3ccccc3)C3=[N+]2CCS3)cc1 (configuration not stated),-75.6*,0.8%,-1.0%,?,?,-15.0%
